In PubChem BioAssay (EPA / NIEHS):
Active and inactive are the calls of the source. How the source made its calls: active means hit-call score of the fitted dose curve at least 0.9, where 1 is the maximum; inactive means score below 0.9.

Assay: ATG_CRE_CIS: Attagene CIS-FACTORIAL HepG2 Assay for human cAMP Responsive Element (CRE) binding protein 3 (AID 2282926)
Details: HepG2 CRE cis-reporter, Attagene multiplexed mRNA; actives raise or lower the signal
Method in brief: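 Readout: fluorescently labelled reporter transcripts resolved by capillary electrophoresis after RT-PCR, taken 24 h post-dosing in transfected HepG2. Endogenous transcription factor activity drives each cis-element reporter; gain or loss of signal fitted relative to DMSO control.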

| SMILES | outcome |
| --- | --- |
| O=C1C(Cl)=C(Cl)C(=O)C(Cl)=C1Cl | inactive |
| N#CCCCCC#N | inactive |
| CC1CCC(=O)O1 (stereo not given) | inactive |
| COc1cc(OC)c(OC)cc1C=O | inactive |
| CC(C)c1ccc(O)cc1 | inactive |
| C[N+](C)(C)CC(=O)[O-] | inactive |
| CC(C)(c1cc(Cl)c(O)c(Cl)c1)c1cc(Cl)c(O)c(Cl)c1 | inactive |
| O=C(NCNC(=O)NC1C(=O)NC(=O)N1CO)NC1C(=O)NC(=O)N1CO (stereo not given) | inactive |
| [N-]=[N+]=CC(=O)OC[C@H](N)C(=O)O | inactive |
| COCC(=O)N(c1c(C)cccc1C)N1CCOC1=O | inactive |
| CC(C)CCCCCCCOP(=O)(Oc1ccccc1)Oc1ccccc1 | inactive |
| CCC1CCC(=O)O1 (stereo not given) | inactive |
| C=COCCCl | inactive |
| C=CCN(CC=C)C(=O)C(Cl)Cl | inactive |
| CC[N+](=O)[O-] | inactive |
| CC(Cc1ccc(C(C)(C)C)cc1)CN1C[C@@H](C)O[C@@H](C)C1 (stereo not given in full) | inactive |
| [Cl-].[Cl-].[Cl-].[Yb+3] | inactive |
| CCOC(=O)N(C)N=O | inactive |
| O=CNC(N1CCN(C(NC=O)C(Cl)(Cl)Cl)CC1)C(Cl)(Cl)Cl (stereo not given) | inactive |
| CCC[N+](=O)[O-] | inactive |

| SMILES | outcome |
| --- | --- |
| CC(C)(O)C#N | inactive |
| CC(C)C#N | inactive |
| S=c1[nH]c2ccccc2[nH]1 | inactive |
| CCCCCc1cc(O)cc(O)c1 | inactive |
| c1ccc(Nc2ccc3ccccc3c2)cc1 | inactive |
| CSc1nc(N=[N+]=[N-])nc(NC(C)C)n1 | inactive |
| CC=Cc1ccc2c(c1)OCO2 | inactive |
| Cc1ccc(OP(=O)(Oc2ccc(C)cc2)Oc2ccc(C)cc2)cc1 (tested in a mixture with another compound) | inactive |
| ClC1=C(Cl)[C@]2(Cl)[C@@H]3[C@@H](Cl)[C@H](Cl)C[C@@H]3[C@@]1(Cl)C2(Cl)Cl | inactive |
| O=S(=O)(c1ccccc1)c1ccccc1 | inactive |
| CCC(C)c1cc(C(C)(C)C)cc(-n2nc3ccccc3n2)c1O (stereo not given) | inactive |
| CC1(C)C(=O)NC(=O)NC1=O | inactive |
| CC(=O)/C=C/c1ccccc1 | inactive |
| c1ccc(P(c2ccccc2)c2ccccc2)cc1 | inactive |
| CCOC(=O)COc1ccc(Cl)cc1Cl | inactive |
| CCN(CC)C(=S)S | inactive |
| N#Cc1cccc(C#N)c1 | inactive |
| O=C1Nc2ccc(Cl)cc2C(c2ccccc2)=NC1O (stereo not given) | inactive |
| N#CC(c1ccccc1)c1ccccc1 | inactive |
| C[N+](C)=CCl | inactive |
